Screen size: about 96,000 compounds; about 20,000 (21%) were called active. A selection follows. A number with no mark means an inactive call.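 The calls were made as follows: active = CYP2C19 inhibition above a set limit at 5 µM in the primary screen (cut at about 50% in these data); inactive = the rest.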
biological target: Cytochrome P450 2C19 (Homo sapiens) (UniProt P33261); experiment: blockers of cytochrome P450 2C19 activity – biochemical, luminescence, ADME assay, primary screen (AID 778); details: CYP2C19 Supersomes, luciferin-H EGE luminescence, 30 min; at 5 µM; active compounds read high;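 also: plate controls were negative control wells for no effect and 2.5 mM tranylcypromine positive control for full effect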
Sequence (P33261 whole entry, looked up): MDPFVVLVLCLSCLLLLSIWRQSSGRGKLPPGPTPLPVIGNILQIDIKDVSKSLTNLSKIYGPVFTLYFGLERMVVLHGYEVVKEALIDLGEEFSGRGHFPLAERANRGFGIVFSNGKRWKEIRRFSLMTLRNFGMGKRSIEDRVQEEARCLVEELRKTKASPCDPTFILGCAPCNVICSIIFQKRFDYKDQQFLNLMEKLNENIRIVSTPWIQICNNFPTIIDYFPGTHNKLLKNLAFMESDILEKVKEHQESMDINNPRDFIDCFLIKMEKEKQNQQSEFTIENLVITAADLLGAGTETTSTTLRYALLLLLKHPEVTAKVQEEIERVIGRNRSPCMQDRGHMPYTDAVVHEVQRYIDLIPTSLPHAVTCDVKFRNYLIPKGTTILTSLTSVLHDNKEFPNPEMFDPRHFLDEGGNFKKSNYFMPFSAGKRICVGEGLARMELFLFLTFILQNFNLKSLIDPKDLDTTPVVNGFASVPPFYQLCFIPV

Row | Compound | inhibition
1 | CCN(CC(=O)NC(C)C)C(=O)CCNC(=O)c1ccc(Cl)cc1 | 10.5%
2 | C/C(=C\C(=O)c1ccccc1)Nc1cccc(O)c1 | 10.3%
3 | CCOc1ccc(N=C2SC(C(=O)O)CC(=O)N2C)cc1 (stereo unspecified) | 1.7%
4 | O=C(/C=C/NNC(=O)c1cccc(Br)c1)c1ccccc1 | 76.7% (active)
5 | CCCNS(=O)(=O)c1ccc2c(c1)CCCN2C(C)=O | 0.6%
6 | O=C(CN(Cc1ccccc1)C(=O)c1ccc2c(c1)OCCO2)NCc1ccc2c(c1)OCO2 | 29.2%
7 | CCn1c(Cc2ccccc2)nnc1SCc1nc2ccccc2c(=O)[nH]1 | 70.3% (active)
8 | COc1ccc(OCCCC(=O)Oc2ccc(OC)cc2)cc1 | 6.3%
9 | O=C(Cc1ccccc1)N/N=C/c1ccc(Cl)cc1Cl | 7.9%
10 | CCCC1C(c2ccccc2)C(C#N)(C#N)C2(C#N)CC1(N)NC2=O (stereo unspecified) | 5%
11 | COc1ccc(Cn2nnc3c(=O)[nH]c(C4CCN(C(=O)c5ccccc5Cl)CC4)nc32)cc1 | 57.2% (active)
12 | N#Cc1c(NC(=O)CSc2nc3ccccc3c(=O)n2Cc2ccco2)sc2c1CCCC2 | -5.2%
13 | CCc1ccc(CNC(=O)C2CC(=O)N(CCc3ccc(C)cc3)C2)cc1 (stereo unspecified) | 54.2% (active)
14 | CC(=O)Nc1ccc(C(=O)CSc2nnc(Cc3ccccc3)o2)cc1 | 16.6%
15 | COc1ccccc1CNC(=O)C1CCCN(S(=O)(=O)c2cccc3cccnc23)C1 (stereo unspecified) | 16%
16 | Cn1c(Cn2nnc3ccccc32)nnc1SCC(=O)c1ccccc1F | 7.9%
17 | CCOC(=O)/C=c1\s/c(=C\c2ccccc2OC)c(=O)n1CC(=O)N1CCOCC1 | -9.3%
18 | CCCCOc1ccc(C(C)(O)CCN2CCOCC2)cc1 (stereo unspecified) | -1.7%
19 | Cc1ccc(NC(=S)N/N=C2/CCCc3c(C)cc(C)cc32)cc1 | -4.5%
20 | CCOC(=O)/C(=C\c1ccc([N+](=O)[O-])cc1)C(=O)c1cc(C(C)=O)c(Nc2ccccc2)s1 | 62.8% (active)
21 | O=S(=O)(NCC1OCCc2ccccc21)c1ccccc1 (stereo unspecified) | 53.6% (active)
22 | CCN1CCN(c2c(Cl)cccc2NC(=O)c2ccc(Br)o2)CC1 | 16%
23 | CCCS(=O)(=O)N1CCN(C(=O)c2cccs2)CC1 | 11%
24 | COc1ccc(C(=O)Oc2cc(/C=N/NS(=O)(=O)c3ccc(C)cc3)ccc2OC)cc1 | 4.8%
25 | CCOc1cc(/C=C2/N=C(c3ccc(C(C)(C)C)cc3)OC2=O)cc(Cl)c1OS(C)(=O)=O | 14.4%
26 | Cc1nc(SCC(=O)c2ccccc2)c([N+](=O)[O-])[nH]1 | 23.7%

Row | Compound | inhibition
27 | O=C(Nc1ccc2c(c1)CCC2)c1cccc(S(=O)(=O)N2CCN(c3ccc(F)cc3)CC2)c1 | 26%
28 | c1ccc2c(CSCc3nc4ccccc4[nH]3)cccc2c1 | 89.3% (active)
29 | O=c1c2[nH]c3ccc(Cl)cc3c2ncn1Cc1ccccn1 | 10.9%
30 | CC1(C)Oc2ccc3ccc(=O)oc3c2/C(=C/NCCO)C1=O | -7.3%
31 | Cc1nc(Cl)c2oc3ccccc3c2n1 | 49.8%
32 | COc1cccc(-c2nc3cc(C)ccc3o2)c1 | 42.7%
33 | CCCOc1ccc2c3c(c(=O)oc2c1OCCC)CCC3 | 49.9%
34 | COC(=O)c1nc(NC(=O)c2ccccc2)n[nH]1 | 1.9%
35 | COc1ccc(-c2c(C(C)=O)c(C)nc3sc4c(=O)n(-c5ccc(C)cc5)nnc4c23)cc1 | 21.7%
36 | CCn1nnc(NC(=O)c2c(OC)cccc2OC)n1 | -17.4%
37 | Cc1cc(C(C)(C)C)oc1C(=O)N(CC(=O)NC1CCCC1)Cc1ccc(Cl)cc1 | -5.1%
38 | CC(C)(C)c1ccc(C(=O)NNC(=O)Cc2ccccc2)cc1 | 23.9%
39 | O=C(Nc1ccccc1)c1cccnc1Nc1ccccc1 | 2.2%
40 | Cc1nnc(NC(=O)Nc2ccc(Cl)c(Cl)c2)s1 | -9.1%
41 | CCOC(=O)C1CCN(Cc2coc3ccc(Cl)cc3c2=O)CC1 | 6.5%
42 | O=c1ccc2cc(S(=O)(=O)N3CCN(c4ccccc4)CC3)ccc2o1 | 1.3%
43 | CC(C)(O)C(=O)NN(C(=O)c1ccccc1)c1cccc(Br)c1 | 2.5%
44 | CCOc1ccc(OCc2ccc(C(=O)Nc3cccc(C)n3)o2)cc1 | 35.8%
45 | CN(C)/C=C1\C=C(c2ccccc2)OC1=O | -5.7%
46 | CCOC(=O)N1CCC(NC(=O)Cc2cn(C)c3ccccc23)CC1 | -8.8%
47 | CSc1ccc(/C=N\NC(=O)COc2ccc(Cl)cc2Br)cc1 | 76.4% (active)
48 | COc1ccc(C(=O)Nc2nc(-c3ccc(OC)cc3)c(-c3ccc([N+](=O)[O-])cc3)s2)cc1 | 6.9%
49 | CCOC(=O)c1c(NC(=O)CSc2nnc(Cc3csc(N)n3)n2C)sc(C)c1C | 16.5%
50 | CCCC(=O)Nc1nnc(CC(=O)OCC)s1 | -0.3%
51 | Cc1cc(C)c2c(-n3cccc3)c(C(=O)NNS(=O)(=O)c3ccc(F)cc3)sc2n1 | 31%
52 | O=C(c1ccco1)N1CCN(C(=O)C2CC(c3ccc(F)cc3)=NO2)CC1 (stereo unspecified) | 5.3%

Row | Compound | inhibition
53 | C=CCn1c(Oc2ccc(C(=O)OC)cc2)nc2c1c(=O)n(C)c(=O)n2C | 5.6%
54 | O=C(O)c1ccccc1NC(=S)NC(NC(=O)c1ccccc1[N+](=O)[O-])C(Cl)(Cl)Cl (stereo unspecified) | 2%
55 | COc1cc(OC)cc(C(=O)Nc2ncc3c(n2)CC(C)(C)CC3=O)c1 | 9.1%
56 | COc1ccc(CCNC(=O)C2CCCN(Cc3nc(-c4cccc(Cl)c4)oc3C)C2)cc1OC (stereo unspecified) | 87.1% (active)
57 | CCN(CC)C(=O)CSc1nc2ccccc2n1CC(=O)N1CCN(c2ccccc2OC)CC1 | 27%
58 | Fc1ccc(CSc2nnc(-c3cc4c(s3)-c3ccccc3CC4)o2)cc1 | 31.9%
59 | COc1cc(/C=N\NC(=O)CNC(=O)c2cccc([N+](=O)[O-])c2)ccc1O | 23%
60 | O=C(CNS(=O)(=O)c1ccc(Br)s1)NCc1ccc2c(c1)OCO2 | 63.1% (active)
61 | O=C(CNC(=O)c1ccco1)OCC(=O)c1ccccc1 | 17.9%
62 | Cc1cc(C(=O)COC(=O)CCCN2C(=O)c3ccccc3C2=O)c(C)n1C | -0.8%
63 | CCC1(C)Cc2c(sc3nnn(CC(=O)Nc4ccc(Cl)cc4)c(=O)c23)CO1 (stereo unspecified) | 22.1%
64 | CSc1ccccc1NC(=O)c1cc(C2CC2)on1 | 31.1%
65 | CC(C)C(c1nnnn1Cc1ccccc1)N1CCC(C(N)=O)CC1 (stereo unspecified) | 10%
66 | O=C(CN1CCOCC1)Nc1ccc(NC(=O)CN2CCOCC2)c(Cl)c1 | -2.2%
67 | COc1ccc(C(C(=O)NCc2ccccc2)N(Cc2cccs2)C(=O)c2cnccn2)cc1 (stereo unspecified) | 47%
68 | CCOC(=O)c1ccc(NC(=O)CS(=O)(=O)c2cn(CC)c3ccccc23)cc1 | 20.6%
69 | Cc1cc(C(=O)CSc2nc(N)cc(=O)[nH]2)c(C)n1CCc1ccc(Cl)cc1 | 37%
70 | Cc1ccccc1N1CC(c2nc3ccccc3[nH]2)CC1=O (stereo unspecified) | 81.9% (active)
71 | CCOC(=O)c1cc2c(n(-c3ccc(C)cc3)c1=O)CCCC2=O | 5.6%
72 | O=C(NCCCN1CCN(C2CCCCC2)CC1)Nc1ccccc1C(F)(F)F | -6.6%
73 | C=CCN(N=Nc1cccc([N+](=O)[O-])c1)c1cccc([N+](=O)[O-])c1 | 19.3%
74 | C=CCNC(=S)NNc1ncnc2sc3c(c12)CC(C)(C)OC3 | 17.9%
75 | COc1cc(N=Cc2c(O)[nH]c3ccccc23)cc(OC)c1OC | 63.9% (active)
76 | CCOC(=O)C1CCCN(C(=O)c2sc3nc(C)nc(N4CCOCC4)c3c2C)C1 (stereo unspecified) | -5%
77 | CC(=O)Nc1ccn(Cc2c(F)cccc2Cl)n1 | 48.9%
78 | COCCOC(=O)C1=C(C)NC(=O)CC1c1cc2c(cc1Br)OCO2 (stereo unspecified) | 83.7% (active)

Row | Compound | inhibition
79 | CCOC(=O)c1[nH]c2ccc(C)cc2c1N=C(C)N(C)C | -13%
80 | CCCC(=O)Nc1cc(OCC)c(NC(=O)NC2CCCCC2)cc1OCC | 10.5%
81 | CCOc1ccc(CN2CCCN(C)CC2)cc1 | -4.6%
82 | COc1cc(-n2c(C)nc3cc(C(=O)NCc4ccco4)ccc32)cc(OC)c1OC | 42.8%
83 | CCOC(=O)c1c(C2CC2)csc1NC(=O)CSCc1c(C)noc1C | 64% (active)
84 | CC1=CC(C)(C)Nc2ccc(OC(=O)C(Cc3ccccc3)N3C(=O)C4CCCCC4C3=O)cc21 (stereo unspecified) | 18.9%
85 | CCOC(=O)CSC1=C(C#N)C(c2sccc2C)CC(=O)N1 (stereo unspecified) | 22.9%
86 | CCCC(C(=O)NCc1ccco1)N(C(=O)CNS(=O)(=O)c1ccccc1)C1CCCC1 (stereo unspecified) | 78.3% (active)
87 | O=C(CSc1ccccc1)Nc1ccc(NC(=O)c2ccco2)cc1 | 22%
88 | CCOC(=O)c1cn(CC(=O)Nc2ccc(C(C)C)cc2)nn1 | 62% (active)
89 | CC(C)(C)c1nc(NCC2CCCO2)c2nnn(Cc3ccccc3)c2n1 (stereo unspecified) | 33.4%
90 | COc1ccc(C(=O)Nc2c(N)nc(SCC(=O)N3CCC(C)CC3)[nH]c2=O)cc1OC | -6.9%
91 | CC1(C)CC(=O)C(C=NCc2cccnc2)=C(O)C1 | 14.2%
92 | CCCCCCCCOC1OC(CO)C(O)C(O)C1NC(C)=O (stereo unspecified) | -4.2%
93 | COc1ccccc1OCc1nc2ccccc2s1 | 97.6% (active)
94 | Cc1ncc(CC(=O)n2cc(C(=O)c3cc(Cl)ccc3O)cn2)s1 | 61% (active)
95 | CCc1nnc(NC(=O)c2nc3nccc(C)n3n2)s1 | 0.6%
96 | COc1ccc(/C(O)=C2/C(=O)C(=O)N(c3nc(C)c(C)s3)C2c2ccco2)cc1 (stereo unspecified) | 58.8% (active)
97 | CCOC(=O)c1[nH]c2ccccc2c1N=C(C)N(CC)CC | -9.4%
98 | CCCCCCCC(=O)NC(Nc1ccccc1OC)C(Cl)(Cl)Cl (stereo unspecified) | 3.6%
99 | CCOC(=O)Cn1c(N)c(C(=O)OC)sc1=S | 26.8%
100 | Cc1nc2nc3c(cn2n1)C(=O)CC(c1ccccc1)C3 (stereo unspecified) | 99.6% (active)
101 | Cc1ccc(NC(=O)NCC(c2cccnc2)N2CCOCC2)cc1 (stereo unspecified) | -7.8%

Source: PubChem BioAssay AID778 (Sanford-Burnham Center for Chemical Genomics, 2007)
